# Screens as filed in PubChem.
# Sampled rows, rich in hits. Any-hit rate of the full collection: about 6%.
# Chronic BCR inh: inhibitors of chronic active B-cell receptor signaling; ABC-DLBCL IkBa-CBG/CBR reporter, luminescence ratio, 4 h; hit rate 0.05% among 340,000; Potency, µM (titrated, usually from 46.1 µM), for the others: top-dose activity change, negative = inhibition, usual class: inhibitors; active = well fitted inhibition curve with a large enough effect in the signal ratio, with a control signal flat, not every such curve was filed as active; inconclusive = small, poorly fitted or top-dose-only effect, or effect the other way, or a change in a side signal; the % refers to the signal ratio;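 note: potency is the fitted concentration of half-maximal effect; plate controls were basal doxycycline-induced cells for no effect and cells given 10 µM MG132 for full effect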
#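 Compounds up to 46 uM were incubated four hours with TMD8 cells whose green CBG68 luciferase is fused to IkappaBalpha; red CBR luminescence normalised the signal, and concentration-effect curves were fitted to fusion, red and ratio data.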
# D1 antag: human D1 dopamine receptor antagonism. P21728. HEK293 TREx D1 cells, calcium flux, dopamine EC80; active compounds read low. activity change, negative = inhibition, % at 10 µM. hit rate 3.2% among 360,000. AID 504652; in the data active = activity change below about -30%; note: % is set by controls: 0 for no effect and ±100 for the full control effect
#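 Inducible Hek293 Trex D1 cells (tetracycline, overnight, 30 C). Calcium dye 30–90 min RT. Antagonist mode: EC80 dopamine added after 180 s compound read.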
# D3 antag: D3 dopamine receptor (human) antagonism; P35462; D3R cells, DiscoveRx beta-arrestin luminescence, antagonist mode; active compounds read low; max response, negative = inhibition, %; hit rate 2.5% among 360,000; AID 652054; in the data active = max response below about -50%; inconclusive = no clear call, values can overlap the other calls; note: % is set by controls: 0 for no effect and ±100 for the full control effect
# Target sequence (P35462 whole entry, looked up): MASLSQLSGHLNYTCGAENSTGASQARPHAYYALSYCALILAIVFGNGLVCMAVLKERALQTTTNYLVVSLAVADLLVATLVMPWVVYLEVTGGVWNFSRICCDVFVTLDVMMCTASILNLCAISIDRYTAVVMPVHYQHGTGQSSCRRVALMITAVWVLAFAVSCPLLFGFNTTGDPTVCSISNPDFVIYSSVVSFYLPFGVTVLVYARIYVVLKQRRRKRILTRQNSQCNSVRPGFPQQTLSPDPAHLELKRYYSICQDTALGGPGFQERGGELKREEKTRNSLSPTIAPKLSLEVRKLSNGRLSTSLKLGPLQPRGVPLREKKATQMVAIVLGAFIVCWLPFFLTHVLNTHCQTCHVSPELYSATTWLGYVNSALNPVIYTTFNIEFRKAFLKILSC
#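 Cells plated overnight at 1500 cells/well, then exposed to library compounds with dopamine controls for 90 minutes at 37 degrees C. DiscoveRx reagent added for 30–60 minutes at room temperature; luminescence read, quantitative HTS format.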
# DRD3 agonist: activates the human D3 dopamine receptor; D3R DiscoveRx beta-arrestin cells, luminescence, 90 min; max activation, %; hit rate 0.58% among 410,000; AID 652048; in the data active = max activation above about 30%; note: 0% is about no effect
#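 Cells at 1500/well, incubated overnight, then treated with pinned compounds (dopamine as control) for 90 min at 37 degrees C. DiscoveRx reagent added for 30 - 60 minutes at room temperature; luminescence read.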
# D1 agonist: agonists of human D1 dopamine receptor; HEK293 T-REx D1 cells, calcium flux, agonist mode; P21728; activation, % at 2 µM; hit rate 1% among 360,000; in the data active = activation above about 30%; note: 0% is about no effect
#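 Inducible HEK293 T-REx D1 cells, force-coupled to calcium signalling, were plated at 4000 cells/well with tetracycline and held overnight at 30 C. After no-wash calcium dye loading, compound-evoked calcium rise over 180 s flagged agonists.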
# D1 PAM: enhances dopamine response at the human D1 receptor | P21728 | HEK293 TREx D1 cells, calcium flux, dopamine EC20 potentiation | hit rate 0.036% among 360,000 | potentiation, % at 10 µM | AID 504651; in the data active = potentiation above about 30%; note: 0% is about no effect
# Starred values were filed as active, the others as inactive; u = inconclusive; x = not tested or not shown; [ ] = another dose, or the depositor's remark.
SMILES,Chronic BCR inh,D1 antag,D3 antag,DRD3 agonist,D1 agonist,D1 PAM
CC(C)C[C@H]1CNC(=S)N1C[C@H]1CCCN1C[C@H](Cc1ccc(O)cc1)N1C[C@H](CC(C)C)N(CC2CCCCCC2)C1=S,x,x,-65*,-9,x,x
Cc1nnc2c3ccccc3c(-c3ccc(O)cc3)nn12,u,-7,16,-2,6,-3
C=CCn1c(O)c(N=Nc2ccccc2[N+](=O)[O-])c2ccccc21,x,x,0,2,x,x
NS(=O)(=O)c1ccc(NC(=S)NCc2ccccc2Cl)cc1,3%,-9,-68*,-8,9,11
CCN(CC)S(=O)(=O)c1ccc2c(c1)N(CC(=O)Nc1ccccc1F)C(=O)C1CCCN21 (configuration not stated),x,12,x,5,-2,0
Cc1ccc(NS(=O)(=O)c2ccc(C(=O)OCC(=O)Nc3cc(C)on3)cc2)cc1,-4%,-6,0,3,44*,0
C=C(C)[C@@H]1CCC2(C(=O)O)CC[C@]3(C)[C@H](CC[C@@H]4[C@@]5(C)CCC(=O)C(C)(C)[C@@H]5CC[C@]43C)[C@@H]12 (some centres not stated),-5%,-5,1,9,0,-4
COc1ccc(CN2CCC(C)(Oc3ccc(C(C)=O)cc3)C2)c2ccccc12 (configuration not stated),x,x,-21,-2,x,x
Cc1cc(Cl)c(S(=O)(=O)N2CCN(c3cccc(C)c3C)CC2)cc1OCC(N)=O,-14%,-13,28,-5,2,-6
O=C(NCCN1CCN(C(=O)c2ccc(Br)cc2)CC1)c1ccc(Br)cc1,6%,2,-98*,-24,6,-6
CC1CCN(CC(=O)Nc2ccc(Cl)cc2[N+](=O)[O-])CC1,u,-1,-10,2,2,5
COC(=O)C1=CN(c2ccc(Oc3ccccc3)cc2)C(N)=C(C#N)C1c1ccccc1 (configuration not stated),x,x,3,9,x,x
O=C1CN(C(=O)CSc2nc3ccccc3c(=O)n2Cc2ccc(F)cc2)c2ccccc2N1,u,-59*,-3,4,10,-8
O=C(NNC(=O)c1cc(-c2ccncc2)nc2ccccc12)c1cccc(Cl)c1,u,-41*,-1,3,3,-4
C(=C\c1ccccc1)/CN1CCN(C(c2cc3ccccc3o2)c2nnnn2Cc2ccccc2)CC1 (configuration not stated),x,x,-104*,-15,x,x
O=C(O)c1cccc(S(=O)(=O)NCC2CCCO2)c1 (configuration not stated),2%,-3,6,-2,0,6
Cn1c(CC(=O)NCCO)c(Sc2ccccc2)c2ccccc21,-9%,-13,-3,-4,10,-4
Cc1ccc(C)n1-c1nnc(N2CCCC(C(=O)Nc3ccc(C(C)C)cc3)C2)s1 (configuration not stated),x,19,x,-18,-3,4
COc1ccc(/C=C/C(=O)Nc2ccccc2C(=O)NCC(c2ccc(OC)cc2)N(C)C)cc1 (configuration not stated),u,-7,-96*,-29,7,-8
COc1ccc(CC(=O)Nc2sc3c(c2C(=O)Nc2cccc(Cl)c2)CCCCC3)cc1,x,8,x,7,0,4
Cc1ccc(NC(=S)c2nc3ccccc3[nH]2)c(C)c1,u,-4,0,5,0,-6
CO[C@@H]1[C@@H](OC)[C@H](C)[C@@](O)(CC(=O)O)O[C@H]1[C@H](C)[C@H]1O[C@@]2(CC[C@@](C)([C@H]3CC[C@@](C)([C@@H]4O[C@@H]([C@H]5O[C@](C)(O)[C@H](C)C[C@@H]5C)C[C@@H]4OC4C[C@H](OC)[C@@H](OC)[C@H](C)O4)O3)O2)C[C@H](O)[C@H]1C (some centres not stated),x,x,x,10,x,x
COc1cccc2cc(C(=O)NCCc3c(C)[nH]c4ccc(Br)cc34)c(=O)oc12,x,6,x,3,0,3
CCN(CC)C(=O)C1CCCN(C/C=C/c2ccccc2[N+](=O)[O-])C1 (configuration not stated),-12%,-62*,-12,-8,5,-3
COc1ccccc1Nc1c2c(nc3ccc(NC(=O)c4cccc(OC)c4OC)cc13)CCCC2,x,0,x,54*,-2,0
SMILES,Chronic BCR inh,D1 antag,D3 antag,DRD3 agonist,D1 agonist,D1 PAM
O=C(Nc1ccccc1C(=O)O)c1ccc(NC(=O)c2ccc(Br)o2)cc1,-3%,-4,44,115*,2,-3
CC1(C)NC(=O)N(CCCC(=O)Nc2ccc(C(F)(F)F)cc2)C1=O,-1%,-9,0,1,1,-4
COc1cccc2c1OCC(CN1CCN(CCC(C)C)C(CCO)C1)=C2 (configuration not stated),1%,-30*,-4,-11,3,6
CC1=C(C(=O)N(C(C)C)C(C)C)CC(CC(=O)NCc2ccco2)C(=O)N1CCC1=CCCCC1 (configuration not stated),x,x,12,4,x,x
CN1OC[C@@H]2CN(C(=O)C(C)(C)C)[C@H](c3ccc(-c4cccnc4)cc3)C[C@@H]21,x,x,-24,-10,x,x
Cc1cccc(C(=O)NCCc2csc(C)n2)c1,-2%,-85*,10,1,-1,-9
Cn1c(C(=O)NCCN2CCN(Cc3ccccc3)CC2)cc2c(=O)n(C)c3ccccc3c21,-1%,-5,-93*,-14,2,-5
O=C1NC(=O)C(=Cc2ccccc2)N1,x,x,5,3,x,x
CC(C)OC(=O)c1c(NC(=O)c2cc3nc(-c4ccccc4)cc(C(F)(F)F)n3n2)sc2c1CCCC2,5%,18,x,-14,3,-1
COc1ccc([C@]23Cc4cc(C#N)ccc4C(O2)C2=C(CC4(CCCCC4)OC2=O)O3)cc1,24%[9.22 µM],1,x,x,2,2
COc1ccc(F)cc1-c1cc(NC=O)c2ncc(-c3cc(OC)c(OC)c(OC)c3)n2c1,x,x,22,6,x,x
COc1cccc(N2CCN(C(=O)c3cc4c(s3)-c3c(C)cccc3OC4)CC2)c1,x,-14,x,-9,0,-4
CCOc1ccc(C(c2c(O)cc(C)n(CCOC)c2=O)N2CCN(c3ccc(F)cc3)CC2)cc1 (configuration not stated),x,8,x,-20,2,-3
C=CCNCCOCCOc1ccc(C)cc1Br,-1%,18,u,-8,13,-4
N#CC1=C(N)NC(SCc2ccc(F)cc2)=C(C#N)C12CCCCC2,u,-31*,30,4,10,-4
CC(Sc1nnc(-c2ccc(Cl)cc2Cl)n1Cc1ccccc1)C(=O)Nc1nccs1 (configuration not stated),u,-46*,11,1,0,2
CC(C)C(=O)N1C2CCC1CC(O)(c1ccc(F)cc1)C2 (configuration not stated),3%,-19,-67*,-8,1,-13
COc1ccccc1N1CCN(CCC(=O)Nc2cccc(Cl)c2)CC1,-1%,1,-124*,-13,5,-8
CCCCNc1c(-c2ccc(SC(C)CC)cc2)nc2ccc(Cl)cn12 (configuration not stated),x,x,-24,-14,x,x
COc1cc(C(=O)NCCN2CCN(C(=O)c3cc(OC)c(OC)c(OC)c3)CC2)cc(OC)c1OC,u,-4,15,2,2,-9
O=C(C1=C(O)C(=O)N(CCN2CCOCC2)C1c1ccc([N+](=O)[O-])cc1)c1cccs1 (configuration not stated),0%,-75*,-4,-10,2,-1
Cc1[nH]c2ccc(F)cc2c1CCN(Cc1cccnc1)C(=S)Nc1ccc(F)cc1,u,-37*,-13,-4,21,-12
